# Screening results from PubChem BioAssay.
# G9a inh – qHTS Assay for Inhibitors of Histone Lysine Methyltransferase G9a; Histone-lysine N-methyltransferase EHMT2 (Homo sapiens), Q96KQ7; G9a H3K9 monomethylation, AlphaScreen, 2 h; Potency, µM (highest dose often 102 µM), for inactives: at the top dose activity, negative = inhibition, hits mostly inhibitors; 350,000 compounds, 8.8% hits; AID 504332, 2011; further: potency means the concentration at half of the fitted maximal effect; nearly all actives have a fitted effect of over 75% in size
#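 Methyltransferase reactions run at room temperature for 2 h (20 nM enzyme, 500 nM biotin-H3K9 peptide, 20 uM SAM) after a 15 min compound preincubation; product detected by AlphaScreen beads and anti-H3K9me1 antibody.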
# VDR inhibitor – Inhibitors of the vitamin D receptor (VDR): qHTS; AID 504847, 2011; VDR-SRC2-3 peptide fluorescence polarization, 2 h; Vitamin D3 receptor (Homo sapiens), P11473; Potency, µM, without a hit: max response, negative = inhibition, hits mostly inhibitors; 400,000 compounds, 0.93% hits; further: potency means the concentration at half of the fitted maximal effect
# Target sequence (P11473 whole entry, looked up): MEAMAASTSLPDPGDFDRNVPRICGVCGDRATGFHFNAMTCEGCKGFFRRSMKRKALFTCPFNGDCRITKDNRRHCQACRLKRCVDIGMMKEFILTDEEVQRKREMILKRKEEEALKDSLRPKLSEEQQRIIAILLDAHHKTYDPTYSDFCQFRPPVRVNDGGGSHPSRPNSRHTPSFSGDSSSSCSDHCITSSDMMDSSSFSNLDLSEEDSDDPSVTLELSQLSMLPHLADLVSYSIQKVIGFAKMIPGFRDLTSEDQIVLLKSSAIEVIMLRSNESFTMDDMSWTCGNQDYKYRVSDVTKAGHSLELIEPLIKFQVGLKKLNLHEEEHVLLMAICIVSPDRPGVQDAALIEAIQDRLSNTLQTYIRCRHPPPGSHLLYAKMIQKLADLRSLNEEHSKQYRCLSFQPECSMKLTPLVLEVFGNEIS
#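 Fluorescence polarization assay of small-molecule disruption of VDR binding to coregulator peptide SRC2-3. Compounds and controls pin-transferred, then read after 2 h incubation at ambient room temperature.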
# MmCpn inh – Inhibitors of TCP-1 ring complex (TRiC) of Methanococcus maripaludis (MmCpn): qHTS; purified Mm-Cpn ATPase, ADP Transcreener TR-FRET; Potency, µM (highest dose often 76.9 µM), without a hit: at the top dose activity, negative = inhibition, actives largely listed as inhibitors; 330,000 compounds, 0.031% hits; AID 504842, 2011; further: potency means the concentration at half of the fitted maximal effect; nearly all actives have a fitted effect of over 80% in size
#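 ATPase turnover read by TR-FRET ADP competition (Eu cryptate antibody/ADP-d2, 665/590 nm): 10uM ATP final, 25nM Mm-CPN final, 30 min 37degC after 10-min compound preincubation, pH 7.4 Tris/KCl/MgCl2/DTT buffer.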
# CCT modulator – High-Throughput Screening for Modulators of Cytosolic Chaperonin Activity. activity change, % (concentration not given with the values), hits read low. AID 651819, 2012. purified chaperonin ATPase assay, HTRF ADP detection, 30 min. 360,000 compounds, 0.3% hits; in the data active means activity change below about -30%
#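 First, chaperonin was dispensed at 40 nM or 20 nM final depending on batch activity. Next, compounds were pinned at 76 uM and ATP added at 10 uM. After 30 min at 37 °C, ADP detection reagents ran 30 min at ambient temperature.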
# Sfp PPTase inh – qHTS Assay for Inhibitors of Bacillus subtilis Sfp phosphopantetheinyl transferase (PPTase); 4'-phosphopantetheinyl transferase ffp (Bacillus subtilis), Q9F4F7; 310,000 compounds, 3.5% hits; AID 1490, 2009; Potency, µM, without a hit: largest response in the series, negative = inhibition, usual class: inhibitors; Biochemical Sfp PPTase activity, qHTS;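 further: the enzyme is Sfp with the accession as filed and its product quenches rhodamine fluorescence; potency means the concentration at half of the fitted maximal effect; 0% = enzyme reaction without inhibitor and -100% = no enzyme wells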
#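 Reaction rates are the 30-min fluorescence difference (ex 525, em 598 nm) in wells containing 15 nM Sfp, 5 uM rhodamine-CoA and 12.5 uM BHQ-2-YbbR at pH 7.6 with 10 mM MgCl2.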
# PLK1 PBD block – qHTS for Inhibitors of PLK1-PDB (polo-like kinase 1 - polo-box domain): Primary Screen | 360,000 compounds, 2.8% hits | Plk1 PBD binding of FITC phosphopeptide, fluorescence polarization | AID 720504, 2013 | Potency, µM, without a hit: max response, negative = inhibition, actives largely listed as inhibitors; further: potency means the concentration at half of the fitted maximal effect; series mostly up to about 57 µM; nearly all actives have a fitted effect of over 65% in size
# TbPYK confirm – qHTS of Trypanosoma Brucei Inhibitors: Confirmatory Assay for Cherry-picked Compounds; shares compounds with PLK1 PBD block; recombinant TbPYK, Kinase-Glo ATP luminescence; Potency, µM (top dose mostly 76.9 µM), for inactives: at the top dose activity change, negative = inhibition, most hits filed as inhibitors; 890 compounds, 67% hits; AID 720569, 2013; further: potency means the concentration at half of the fitted maximal effect; nearly all actives have a fitted effect of over 70% in size
# TbPYK ADP-Glo – qHTS of Trypanosoma Brucei Inhibitors: Orthogonal Assay for Cherry-picked Compounds; shares compounds with PLK1 PBD block; recombinant TbPYK, ADP-Glo luminescence, 60 min; Potency, µM (top dose mostly 76.9 µM), for inactives: top-dose activity change, negative = inhibition, most hits filed as inhibitors; 890 compounds, 62% hits; AID 720584, 2013; further: potency means the concentration at half of the fitted maximal effect; nearly all actives have a fitted effect of over 75% in size
# The depositor's hits bear a star; ? = inconclusive; . = no result given; [ ] = remark or other dose. An excerpt weighted towards active compounds, which were near 10% of everything screened. Unless noted, the call rests on the fitted dose curve; in most records, active means well fitted curve in the direction sought with a large enough effect; inconclusive means small, poorly fitted or top-dose-only effect, or another doubt; inactive means no such curve, though single readings can be large; an effect the other way counts as inactive or inconclusive. Unless noted, on the % scale 0 is the no-effect control and ±100 the full control effect.
SMILES,G9a inh,VDR inhibitor,MmCpn inh,CCT modulator,Sfp PPTase inh,PLK1 PBD block,TbPYK confirm,TbPYK ADP-Glo
C=CCNC(=S)NNC(=O)c1cccn(Cc2ccc(Cl)cc2Cl)c1=O,?,-5%,1%,3,6%,-16%,0.89µM*,2.8µM*
CCc1cccc(NC(c2ccccc2)c2nnc(-c3ccccc3F)o2)c1 (stereo not given),9%[59 µM],-7%,.,.,.,.,.,.
Cc1ccc(NC(=O)c2cc(-c3ccc(Br)s3)nc3ccccc23)cc1F,-1%[59 µM],-9%,.,.,.,.,.,.
COCCn1nnnc1C(c1cc2cc(OC)c(OC)cc2[nH]c1=O)N1CCN(c2ccc(O)cc2)CC1 (stereo not given),.,2%,-2%,-2,?,?,6.3µM*,16µM*
O=C(c1ccccc1)c1ccc2ccccc2c1,.,-6%,.,-2,.,-3%,.,.
CC(Oc1ccccc1Cl)C(=O)Nc1ccc(S(=O)(=O)N2CCN(C)CC2)cc1 (stereo not given),.,?,.,-5,.,19µM*,?,?
CCOc1ccccc1-n1c(=S)sc2c(=O)n(-c3ccc(C)cc3)c(=S)[nH]c21,10µM*,?,-5%,-1,45µM*,6.7µM*,4.5µM*,6.3µM*
O=C(/C(=C(\[O-])c1ccccc1)[n+]1ccc2ccccc2c1)c1ccccc1,-16%[59 µM],8%,-3%,-2,-1%,-7%,.,.
CCCOc1ccc(OC(=O)c2cn(-c3ccc(OC)cc3)c(=O)c3ccccc23)cc1,7%[59 µM],-6%,.,.,.,.,.,.
CC(C)CC1CC(=O)OC1(C)C(=O)CSc1nc2ccccc2s1 (stereo not given),-26%[0.501 µM],-19%,0%,2,-22%,19µM*,?,?
Cc1ccc(-c2nc3ccccn3c2C=O)cc1,.,-6%,3%,-1,-14%,-16%,.,.
COc1ccc(OC)c(NC2c3ccccc3C(=O)N2Cc2ccc3c(c2)OCO3)c1 (stereo not given),32µM*,1%,1%,-1,7%,-7%,?,35µM*
O=C(Nc1ccc(F)cc1C(F)(F)F)C1CCN(c2ncccn2)CC1,-24%[59 µM],0%,.,.,.,.,.,.
O=C(CSc1nnc(-c2ccco2)c(-c2ccco2)n1)c1ccccc1,7%,?,-1%,0,14%,17µM*,14µM*,20µM*
COc1cc2c(cc1OC)C(=O)C(Br)CC2 (stereo not given),.,.,.,2,.,0.95µM*,10µM*,5.6µM*
CCN(CC)c1ccc(C(=C2C=CC(=[N+](CC)CC)C=C2)c2ccc(S(=O)(=O)O)cc2S(=O)(=O)[O-])cc1,.,57%,.,0,.,-13%,16µM*,2%
